Calls of active or inactive are those of the source. Unless noted, no rule for the calls is given here.

Assay [1] concerns Wnt5a (protein binding on small-molecule microarray). Put plainly: small molecules binding Wnt5a protein – biophysical, small-molecule microarray, 635/667 nm fluorescence, primary screen (AID 1142).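 Also: fluorescence read at 667 nm with signal to noise per printed feature.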 The following applies: 635 nm fluorescence, higher = more signal.
Assay [2] is described as follows: ATP-based viability of Huh7 replicon cells – cell-based, CellTiter-Glo luminescence, basal, 48 h, cytotoxicity control for HCV replication inhibitor project, primary screen (AID 1143).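 Also: Huh7 hepatoma cells carrying a hepatitis C replication reporter with no stimulus; test concentration not given here.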 The following applies: higher = more signal, called active from +8 up or from −8 down. On the technique in general: A replicon is a self-replicating genome or part of one, used to study replication in cells.

Assay [3] can be described thus: Pseudomonas biofilm growth suppression – PAO1 strain, BacTiter-Glo luminescence, LB-PBS, primary screen (AID 1144). To be noted: P. aeruginosa PAO1 biofilm, 12 h, higher = more signal.
Assay [4] can be described thus: basal CRE-LacZ reporter activity in PC12 – cell-based, unstimulated, primary screen (AID 1145). To be noted: no forskolin, luminescence, 4.5 h, higher = more signal, called active from +8 up or from −8 down.
Assay [5] in a line: forskolin-driven CRE-LacZ activity in PC12 – cell-based, CRE-LacZ reporter, forskolin-stimulated, primary screen (AID 1146).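 Also: PC12 cells with 6xCRE LacZ reporter stimulated by forskolin 10 µM; beta-galactosidase reporter signal reflecting CREB driven transcription.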 To be noted: luminescence, 4.5 h, higher = more signal, called active from +8 up or from −8 down.
The target of assay [6] is Streptavidin (Streptomyces avidinii) (UniProt P22629). Put plainly: compounds binding control protein streptavidin – biophysical, small-molecule microarray, 635/667 nm fluorescence, artefact control for SMM compound annotation, primary screen (AID 1147).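 Also: signal reflects streptavidin binding to arrayed compounds as a control protein.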 The following applies: higher = more signal.
Assay [7] can be described thus: probe aInhba binding on compound microarray – biochemical, small-molecule microarray, 635/667 nm fluorescence, primary screen (AID 1148).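 Also: score merges 667nm spot fluorescence with signal-to-noise for antibody binding to printed compounds.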 To be noted: higher = more signal.
Assay [8] addresses Torsin-1A (Homo sapiens) (UniProt O14656). In words: TOR1A wild-type binding on microarray – cell lysate, small-molecule microarray, lysate, 635/667 nm, primary screen (AID 1149). To be noted: COS7 hTOR1A-WT lysate, 635 nm fluorescence, higher = more signal.
The target is the same in assay [9]. Put plainly: torsin A mutant lysate binding on microarrays – cell lysate, small-molecule microarray, COS7 lysate, 635/667 nm fluorescence, primary screen (AID 1150).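 Also: score pools 667 nm emission and signal to noise measuring lysate protein binding.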 To be noted: COS7 hTOR1A mutant lysate, 635 nm fluorescence, higher = more signal.
Assay [10] relates to Sonic hedgehog protein (Shh). Put plainly: Sonic hedgehog microarray binding compounds – biochemical, small-molecule microarray, 635/667 nm fluorescence, primary screen (AID 1151).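 Also: Shh protein binding to compounds spotted on small-molecule microarray slides; score combines spot fluorescence intensity with signal-to-noise across triplicate slides.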 To be noted: 635 nm fluorescence, higher = more signal.
Assay [11] is described as follows: optical density shifts of acrAB sulA E. coli – strain DRC41, OD650, 48 h, E. coli filamentation inducer project, primary screen (AID 1152).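 Also: E. coli MC1000 strain DRC41 lacking acrAB efflux pump and sulA.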 To be noted: higher = more signal, called active from +8 up or from −8 down.
Assay [12] can be described thus: probe aLefty1 binding on compound microarray – biochemical, small-molecule microarray, 635/667 nm fluorescence, primary screen (AID 1153).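 Also: score merges spot fluorescence with signal-to-noise ratio from the scanned slide images.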 The following applies: higher = more signal.
Assay [13] is described as follows: plasmodial surface anion channel blockers, osmotic lysis – cell-based, P. falciparum Indochina, OD700, 1 h, primary screen (AID 1154). To be noted: P. falciparum Indochina infected RBC osmotic lysis, higher = more signal, called active from +8 up or from −8 down.
Assay [14] is described as follows: plasmodial surface anion channel blockers, osmotic lysis – cell-based, P. falciparum Indochina, OD700, 2 h, primary screen (AID 1155).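 Also: lysis reports solute entry through the parasite surface anion channel PSAC.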 The following applies: P. falciparum Indochina infected erythrocytes, higher = more signal, called active from +8 up or from −8 down.
Assay [15] is described as follows: changes in parasitized red cell lysis, either direction – P. falciparum Indochina, OD700, 3 h, PSAC antagonist project, primary screen (AID 1156). To be noted: P. falciparum-infected erythrocytes, osmotic lysis, higher = more signal, called active from +8 up or from −8 down.
A short description of assay [16]: plasmodial surface anion channel blockers, osmotic lysis – cell-based, P. falciparum Indochina, OD700, 18 h, primary screen (AID 1157). The following applies: P. falciparum Indochina infected erythrocytes, osmotic lysis OD700, 18 h; higher = more signal, called active from +8 up or from −8 down.
Assay [17] is described as follows: S6 kinase pathway phospho-S6 level changes – cell-based, A549, cytoblot, luminescence, serum-stimulated, primary screen (AID 1158).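 Also: serum-stimulated A549 lung adenocarcinoma cells; signal is phosphorylated S6 detected by cytoblot immunostaining with HRP secondary.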 To be noted: 5 h, higher = more signal.
In assay [18] the target is NADPH oxidase 2 (Homo sapiens) (UniProt P04839). In words: compounds shifting NOX2 Amplex Red fluorescence – cell-based, HEK293-NOX2, PMA-stimulated, NOX inhibitor project, primary screen (AID 1159). Also: test concentration not given here. The following applies: 45 min, higher = more signal, called active from +8 up or from −8 down.
For assay [19], the target named is NADPH oxidase 4 (Homo sapiens) (UniProt Q9NPH5). Put plainly: compounds shifting NOX4 Amplex Red fluorescence – cell-based, HEK293-NOX4, tetracycline-induced, NOX inhibitor project, primary screen (AID 1160). The following applies: HEK293-NOX4, Amplex Red H2O2 fluorescence, 45 min; higher = more signal, called active from +8 up or from −8 down.
Assay [20] deals with NADPH oxidase 5 (Homo sapiens) (UniProt Q96PH1). In words: compounds shifting NOX5 Amplex Red fluorescence – cell-based, HEK293-NOX5, NOX inhibitor project, primary screen (AID 1161). To be noted: HEK293-NOX5, ionomycin, 45 min, higher = more signal.
Chain of NADPH oxidase 5 (Homo sapiens) (Q96PH1 whole entry, looked up): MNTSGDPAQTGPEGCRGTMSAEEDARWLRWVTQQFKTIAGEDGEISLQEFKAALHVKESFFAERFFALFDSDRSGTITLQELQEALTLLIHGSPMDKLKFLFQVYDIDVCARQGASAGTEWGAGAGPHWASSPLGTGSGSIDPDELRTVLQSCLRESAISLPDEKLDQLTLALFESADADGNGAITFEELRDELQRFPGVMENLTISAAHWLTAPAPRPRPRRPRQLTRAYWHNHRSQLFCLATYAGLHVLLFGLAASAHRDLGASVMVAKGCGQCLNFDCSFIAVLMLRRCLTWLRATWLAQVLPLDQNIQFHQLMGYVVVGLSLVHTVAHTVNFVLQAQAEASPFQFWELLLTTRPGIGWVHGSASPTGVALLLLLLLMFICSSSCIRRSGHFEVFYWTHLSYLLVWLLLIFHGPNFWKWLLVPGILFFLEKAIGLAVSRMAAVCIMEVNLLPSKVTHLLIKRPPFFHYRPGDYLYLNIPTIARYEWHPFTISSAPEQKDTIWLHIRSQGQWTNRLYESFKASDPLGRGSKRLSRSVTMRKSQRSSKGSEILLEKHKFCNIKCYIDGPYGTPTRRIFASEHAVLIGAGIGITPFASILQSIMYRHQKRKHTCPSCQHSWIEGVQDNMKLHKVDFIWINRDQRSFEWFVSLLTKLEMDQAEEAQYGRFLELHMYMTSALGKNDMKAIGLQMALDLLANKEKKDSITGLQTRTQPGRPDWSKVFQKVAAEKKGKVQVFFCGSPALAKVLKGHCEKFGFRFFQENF

Chain of Streptavidin (Streptomyces avidinii) (P22629 whole entry, looked up): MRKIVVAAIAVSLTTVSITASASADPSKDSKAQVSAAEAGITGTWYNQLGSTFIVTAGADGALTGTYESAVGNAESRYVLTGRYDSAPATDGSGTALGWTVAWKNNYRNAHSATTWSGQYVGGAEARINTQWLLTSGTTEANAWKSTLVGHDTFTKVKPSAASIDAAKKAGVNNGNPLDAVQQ
Chain of Torsin-1A (Homo sapiens) (O14656 whole entry, looked up): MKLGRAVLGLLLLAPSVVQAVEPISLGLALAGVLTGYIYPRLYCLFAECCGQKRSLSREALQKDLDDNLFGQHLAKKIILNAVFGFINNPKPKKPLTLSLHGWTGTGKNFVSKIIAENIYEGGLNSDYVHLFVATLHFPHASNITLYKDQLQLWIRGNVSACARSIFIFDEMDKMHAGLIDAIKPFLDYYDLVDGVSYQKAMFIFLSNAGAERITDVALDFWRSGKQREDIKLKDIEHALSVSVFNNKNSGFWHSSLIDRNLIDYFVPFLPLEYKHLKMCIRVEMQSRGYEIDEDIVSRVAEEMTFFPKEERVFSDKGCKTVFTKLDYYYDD
Chain of NADPH oxidase 2 (Homo sapiens) (P04839 whole entry, looked up): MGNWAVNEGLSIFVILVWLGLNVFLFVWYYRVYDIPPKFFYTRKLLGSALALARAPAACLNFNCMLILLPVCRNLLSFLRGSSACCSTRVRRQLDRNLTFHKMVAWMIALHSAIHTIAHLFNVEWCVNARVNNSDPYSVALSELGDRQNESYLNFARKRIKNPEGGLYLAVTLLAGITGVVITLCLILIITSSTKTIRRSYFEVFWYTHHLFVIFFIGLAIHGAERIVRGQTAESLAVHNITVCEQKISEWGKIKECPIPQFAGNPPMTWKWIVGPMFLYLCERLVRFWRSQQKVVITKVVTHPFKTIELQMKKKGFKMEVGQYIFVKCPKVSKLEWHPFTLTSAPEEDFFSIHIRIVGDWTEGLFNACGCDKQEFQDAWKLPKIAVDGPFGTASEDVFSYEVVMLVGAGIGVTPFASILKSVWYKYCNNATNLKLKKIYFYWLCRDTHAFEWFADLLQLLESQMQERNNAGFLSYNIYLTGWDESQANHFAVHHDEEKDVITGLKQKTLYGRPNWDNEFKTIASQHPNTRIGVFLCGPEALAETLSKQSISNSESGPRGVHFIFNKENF
Chain of NADPH oxidase 4 (Homo sapiens) (Q9NPH5 whole entry, looked up): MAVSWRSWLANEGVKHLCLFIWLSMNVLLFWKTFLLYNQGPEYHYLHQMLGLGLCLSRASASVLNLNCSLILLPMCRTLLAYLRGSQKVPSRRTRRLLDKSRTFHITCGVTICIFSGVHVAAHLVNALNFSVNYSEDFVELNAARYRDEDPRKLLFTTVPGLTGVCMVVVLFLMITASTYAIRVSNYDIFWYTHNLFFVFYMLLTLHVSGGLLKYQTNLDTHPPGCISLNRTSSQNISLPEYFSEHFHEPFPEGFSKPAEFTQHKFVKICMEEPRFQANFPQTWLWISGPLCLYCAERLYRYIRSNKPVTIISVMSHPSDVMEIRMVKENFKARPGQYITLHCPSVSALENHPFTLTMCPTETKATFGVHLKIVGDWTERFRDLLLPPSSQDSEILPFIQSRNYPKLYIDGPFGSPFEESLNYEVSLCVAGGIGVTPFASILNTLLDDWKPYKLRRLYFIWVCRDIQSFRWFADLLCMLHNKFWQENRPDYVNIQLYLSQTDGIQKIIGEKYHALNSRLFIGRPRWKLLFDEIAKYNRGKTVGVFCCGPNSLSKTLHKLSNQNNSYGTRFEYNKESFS

Take `CC1CC/C=C\[C@H]2OC34C=CCN(CCN5CCOCC5)C(=O)[C@H]3N(C(CO)C(C)C)C(=O)[C@@H]4C2C(=O)O1` (stereo not given in full): the composite z-score in assay [1] is 0.115; in assay [6] it was -0.0429; in assay [7], -0.128; with Torsin-1A (Homo sapiens) [8], 1; with Torsin-1A (Homo sapiens) [9], -0.05; in [10], 0.795. In assay [12], this compound registered a composite z-score of -0.247. Also, the z-score in assay [2] is 0.211 (inactive); in assay [3] it was 1.52 (inactive); in assay [4], -0.0778 (inactive); in assay [5], 0.341 (inactive); in assay [11], -0.481 (inactive); in [13], 1.94 (inactive). Moreover, the z-score in [14] was -0.184 (inactive); in [15], 0.927 (inactive); in assay [16], 0.233 (inactive); in assay [17] it was -0.69; in [18], 1.13 (inactive); in assay [19], -0.728 (inactive). In addition, in [20], the z-score was determined as 1.91.
Consider `COc1ccc(C(O)C2C=CC3C(=O)N(c4ccccc4)C(=O)C3N2Nc2ccccc2F)c2ccccc12` (stereo not given), for which the composite z-score in assay [1] amounted to 0.936; in [6], 2.38; in assay [7] it was 1.11; with Torsin-1A (Homo sapiens) [8] it was 0.163; in the assay with Torsin-1A (Homo sapiens) [9] it was 0.273; in assay [10], 0.824. In addition, the composite z-score in assay [12] is 1.16. Further, the z-score in [2] was -0.225 (inactive); in assay [3] it was -1.21 (inactive); in assay [4], 0.629 (inactive); in [5] it was -0.813 (inactive); in assay [11] it was -0.462 (inactive); in [13] it was 3.82 (inactive). Also, the z-score in assay [14] was 1.71 (inactive); in assay [15] it was 0.419 (inactive); in [16], 1.05 (inactive); in [17] it was -0.593; in assay [18], -0.232 (inactive); in assay [19] it was -1.7 (inactive). Further, in [20], the z-score is -2.13.
In the case of `O=C1c2ccccc2[C@](Cc2ccccc2I)(C(=O)NCCN2CCOCC2)[C@H](c2ccc(CO)cc2)N1Cc1ccccc1C(F)(F)F`, the composite z-score in assay [1] was 0.0104; in assay [6], 0.515; in assay [7] it was -0.038; with Torsin-1A (Homo sapiens) [8] it was 0.717; in the assay with Torsin-1A (Homo sapiens) [9], 0.469; in assay [10], 0.468. This compound gave a composite z-score in assay [12] of 0.284. Besides, the z-score in assay [2] was -3.41 (inactive); in assay [3] it was 0.588 (inactive); in assay [4] it was 0.0909 (inactive); in assay [5], 0.655 (inactive); in [11] it was -2.6 (inactive); in [13], 7.91 (inactive). Further, the z-score in assay [14] is 1.13 (inactive); in [15] it was 1.59 (inactive); in assay [16], 0.65 (inactive); in [17], 0.401; in assay [18] it was -1.06 (inactive); in assay [19] it was 0.814 (inactive). In assay [20], the z-score stood at 1.15.
Take `C=C(C(=O)CC[C@H](OC(=O)c1ccccc1-c1ccccc1C(=O)O)c1ccc(OCCO)cc1)C(C)C`: the composite z-score in assay [1] is 0.686; in assay [6], -0.0151; in assay [7] it was 0.0497; in the assay with Torsin-1A (Homo sapiens) [8] it was 1.87; with Torsin-1A (Homo sapiens) [9], 1.5; in [10] it was 0.7. In addition, in assay [12], the composite z-score amounted to 0.235. Also, the z-score is -0.723 (inactive) in [2]; -1.22 (inactive) in assay [3]; 0.611 (inactive) in assay [4]; 1.09 (inactive) in [5]; -0.0716 (inactive) in [11]; 11.6 (active) in assay [13]. Also, the z-score in assay [14] is 1.77 (inactive); in assay [15], 2.09 (inactive); in assay [16] it was 0.92 (inactive); in assay [17], -0.154; in assay [18], 0.357 (inactive); in [19] it was -0.446 (inactive). For the same compound, in [20], the z-score was -2.12.
